In all, about 33,000 sequences were measured (“E-score (-0.5 to 0.5)”: median about -0.035, highest 2% from about 0.34 on). The entries come from a sample that favours the highest values as a whole.
target: T1, Mot3 (UniProt P54785); test: PBM E-score (8-mer binding enrichment) (E-score (-0.5 to 0.5)); higher = stronger / more preferred TF binding; details: protein concentration: 200 nM; construct: GST-full length
T1 sequence: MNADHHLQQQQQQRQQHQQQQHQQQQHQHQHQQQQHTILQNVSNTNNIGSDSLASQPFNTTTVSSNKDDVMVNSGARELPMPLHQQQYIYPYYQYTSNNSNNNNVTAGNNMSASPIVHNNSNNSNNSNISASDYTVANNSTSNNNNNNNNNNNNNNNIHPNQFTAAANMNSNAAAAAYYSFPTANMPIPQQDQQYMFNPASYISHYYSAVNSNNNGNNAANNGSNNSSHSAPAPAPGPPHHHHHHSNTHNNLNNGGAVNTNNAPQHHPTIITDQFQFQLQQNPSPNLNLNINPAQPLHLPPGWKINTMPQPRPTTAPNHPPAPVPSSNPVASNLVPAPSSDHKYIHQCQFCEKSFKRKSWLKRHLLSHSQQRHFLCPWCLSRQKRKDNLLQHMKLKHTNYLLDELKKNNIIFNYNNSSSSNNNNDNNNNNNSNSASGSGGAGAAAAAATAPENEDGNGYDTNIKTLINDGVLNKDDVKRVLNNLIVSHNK
How it was run: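 E-scores (a modified Wilcoxon-Mann-Whitney statistic) were assigned by the Universal PBM Analysis Suite to every ungapped eight-base word pooled with its reverse complement. The input came from universal all-10-mer Agilent arrays made double-stranded by primer extension and probed with GST-tagged yeast transcription factors at about 100-200 nM. Fluorescent anti-GST detected bound protein, and masliner normalised the scans.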

Sequence | PBM E-score
GACCTCAC | -0.243
CACGTAAA | 0.339
ACAAGGCT | 0.111
CTCCGTTC | -0.0461
ACGGTACT | -0.207
AGTGCCAA | -0.0129
CGTGTCAG | 0.223
AGGCCTCA | -0.247
GGGCAATA | -0.132
AATCTACA | 0.349
ACGTGTAG | 0.389
GCCTCCGA | 0.0149
AAGGCATT | 0.362
CTTGGCAC | -0.0521
AAGCCTTA | -0.147
AATACGCT | 0.188
GGTGCTAA | -0.0828
AGGAAACC | 0.42
CTCGATAC | 0.24
AGACTTTC | -0.187
TGAAGTCA | 0.0305
CCCACTGC | -0.32
CGCGTAAC | 0.225
AGTTTACC | 0.0908
GTAGGATA | 0.185

Sequence | PBM E-score
CAGAAATG | 0.00635
ATAGCGCC | 0.228
TCGTGCCA | -0.155
AAGATCTC | -0.0117
ACGTACGG | -0.163
CTTAGGCA | 0.444
AGGGAACC | 0.00909
GCCTTGCA | -0.00236
ATTACACG | 0.435
CGTGTTAC | 0.308
CGGCACAC | -0.21
GGCTAACC | 0.0149
AGTCCCCA | -0.348
TAGGAGCA | 0.0656
CGAAGTAA | 0.174
CACGTGTC | 0.183
GGAAGGGA | -0.292
CATGTAGC | 0.276
AAAGGAAA | 0.442
TACAGGAA | 0.43
CGCAAAAC | 0.0841
CGCGTGTC | 0.196
ATAGGAAG | -0.0193
GGCATGCA | 0.146
CCTATTAA | 0.273

Sequence | PBM E-score
GTTGTAAA | 0.31
ACCTAGCA | 0.0477
TGCAGACA | 0.0246
ACGCTTAA | 0.114
ACACGGGA | 0.29
CCAGGAGC | -0.247
ACGTCTCT | 0.0141
GGGCACCC | -0.0287
CCAGTATA | -0.178
ATGTACAC | 0.338
CCACGATC | 0.0336
GAAGGTAA | 0.397
GGTCTAAA | -0.127
ATTTTACA | 0.336
AGGCAACT | 0.484
AAGGCTAT | -0.0295
CGTTACAC | 0.274
ACTGCCTA | 0.199
TTAGGCAA | 0.481
CGACTTAC | -0.127
CTTCCTAA | 0.0478
CATTGTGA | -0.0102
ATCTAAAG | 0.136
ATAAGGCA | 0.46
ATAAACCG | -0.195

Sequence | PBM E-score
ACACGGGT | 0.348
AGTGCCCA | 0.137
TAAGGCGA | -0.0665
ACAACATG | 0.359
AGTAGGAT | 0.0448
TGGAGGAA | 0.0436
AGATGTTG | -0.102
CGAGGCAG | -0.0696
AATTGCCT | 0.472
CAGCACTA | -0.113
GGTAGGGA | -0.104
CAACAGGC | 0.377
AGTGCGAT | -0.00843
ATGAGGCC | -0.174
CACAGGCA | 0.482
ATCCATAG | -0.206
AGGTAAAT | 0.318
ACGAAAAT | 0.163
CATTCAGC | -0.12
ACGAAAGG | 0.153
GGTACATA | 0.238
GACGCCCA | -0.158
CCCCATAC | 0.00082
GACTGATA | -0.216
GACACGCA | 0.246

Sequence | PBM E-score
CAAAGGAG | -0.0795
GTAGGTAA | 0.346
AGGTTCAT | -0.0206
ACCTCTTG | -0.0648
CGCACTCC | -0.223
ACAACTAA | 0.183
AAAGGAAT | -0.0306
ACTCCGGG | -0.248
AAGTAGGG | -0.08
CGGGTACC | 0.0123
CTTACATA | 0.319
ATCGCTTC | -0.178
AAGCAGAA | 0.108
GTGTAAAC | 0.387
GGGCAAAC | 0.0101
GGAGAAAC | -0.149
ACACGATC | 0.347
CACTACGG | -0.1
AATTCCGG | -0.0255
CAAGGTAC | 0.376
CTTCCTTA | 0.146
CGTTTACC | 0.0878
CTAATTAC | 0.289
GGTTTACA | 0.333
CGCACGCA | -0.03

Sequence | PBM E-score
ACGCGCTG | 0.184
CAAGAGGA | 0.038
AAAGGGGG | -0.0401
AAACAGCG | 0.0286
CGCAGGAG | -0.0652
TTTACAAA | 0.331
AAATACAT | 0.344
ATCACATG | 0.195
CGCGTGTA | 0.375
GTATGCTA | -0.0526
ACAAGGCA | 0.449
GAGTTAAC | 0.0651
CTCTGTAA | 0.133
ACAGGCTG | 0.0165
CGTATTTC | 0.215
CCACAATA | -0.0891
AGGCAACC | 0.483
CAACACGA | 0.363
GGTGTGTA | 0.335
AGTTTTCG | 0.0727
AAAGGAAC | 0.456
AGAGCACT | -0.0229
CGTTTGTC | -0.0445
GACATCGC | 0.0096
ATTCCTTA | 0.211

Sequence | PBM E-score
AATCAGGT | 0.153
ATCGTGTG | 0.204
GGAGGCAC | 0.474
GAACCTCA | -0.0997
AAGCAGAC | -0.0963
ACAGTGGG | -0.0834
TAACACAA | 0.332
AGGTACCC | 0.361
AAACAGGC | 0.301
ATACACAT | 0.3
CGTACCTA | 0.395
AGCCTCCA | -0.369
GAAGGAGC | -0.251
CCACGATA | -0.107
TACATCTA | 0.227
AAGGCAGC | 0.276
TCTAGGAA | 0.315
GGGAGGGA | -0.149
CCTGAACA | 0.23
AGACGTTC | -0.008
GGCACGTA | 0.363
CCTTCAGA | -0.0591

Reference: the supplement of paper PMC3334620
